PubChem BioAssay AID1053173 (Broad Institute, 2014)
Hit rate of the full screen: of about 1,500 compounds, about 390 (26%) were called active. How the calls were made is not given here. The list is a sample of the results. Entries with a potency or affinity are not part of this list.

target: Histone-lysine N-methyltransferase NSD2 (Homo sapiens) (UniProt O96028); experiment: blockers of NSD2 H4 peptide methylation – biochemical, AlphaScreen, cherry-picked samples, dose response (AID 1053173); conditions: 120 min; series mostly up to 10 µM; activity change, negative = inhibition: at the top concentration;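 further: 0% = neutral control wells and -100% = positive control wells on each plate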
Sequence (O96028 whole entry, looked up): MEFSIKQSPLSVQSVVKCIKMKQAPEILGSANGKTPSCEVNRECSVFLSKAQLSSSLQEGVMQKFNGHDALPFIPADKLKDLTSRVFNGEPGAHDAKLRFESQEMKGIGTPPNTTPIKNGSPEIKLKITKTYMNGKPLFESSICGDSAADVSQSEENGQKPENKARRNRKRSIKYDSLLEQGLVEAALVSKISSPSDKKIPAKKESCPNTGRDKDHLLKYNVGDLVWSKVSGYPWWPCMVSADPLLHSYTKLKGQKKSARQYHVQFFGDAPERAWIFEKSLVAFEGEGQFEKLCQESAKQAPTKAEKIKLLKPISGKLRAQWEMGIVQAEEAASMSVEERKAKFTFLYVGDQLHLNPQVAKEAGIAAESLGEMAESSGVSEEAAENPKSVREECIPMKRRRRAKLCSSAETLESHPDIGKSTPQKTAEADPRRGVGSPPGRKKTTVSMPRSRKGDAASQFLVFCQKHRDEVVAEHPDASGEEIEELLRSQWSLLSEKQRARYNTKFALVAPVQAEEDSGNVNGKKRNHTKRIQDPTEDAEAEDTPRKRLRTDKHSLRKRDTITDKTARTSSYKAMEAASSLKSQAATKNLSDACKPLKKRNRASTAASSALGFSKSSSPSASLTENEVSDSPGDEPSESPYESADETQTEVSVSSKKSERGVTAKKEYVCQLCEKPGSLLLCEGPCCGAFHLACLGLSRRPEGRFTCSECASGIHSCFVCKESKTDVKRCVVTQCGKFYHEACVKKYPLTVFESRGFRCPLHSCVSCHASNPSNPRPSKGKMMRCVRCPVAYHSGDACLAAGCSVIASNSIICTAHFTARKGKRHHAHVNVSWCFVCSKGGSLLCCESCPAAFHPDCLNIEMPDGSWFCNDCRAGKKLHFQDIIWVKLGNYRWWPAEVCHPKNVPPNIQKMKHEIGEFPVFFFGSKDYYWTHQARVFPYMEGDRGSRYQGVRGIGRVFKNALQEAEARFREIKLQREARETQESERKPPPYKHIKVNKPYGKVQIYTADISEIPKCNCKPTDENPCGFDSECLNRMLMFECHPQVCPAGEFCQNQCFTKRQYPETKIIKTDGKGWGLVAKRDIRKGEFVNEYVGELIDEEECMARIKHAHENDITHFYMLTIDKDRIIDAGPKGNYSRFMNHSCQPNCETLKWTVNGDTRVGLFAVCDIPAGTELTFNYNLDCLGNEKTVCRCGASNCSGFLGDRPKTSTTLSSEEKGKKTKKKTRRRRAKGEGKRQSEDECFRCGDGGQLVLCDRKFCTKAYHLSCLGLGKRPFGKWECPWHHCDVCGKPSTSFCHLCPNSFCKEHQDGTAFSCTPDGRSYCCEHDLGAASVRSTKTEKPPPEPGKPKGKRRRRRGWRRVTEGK

| SMILES | activity change, negative = inhibition |
| --- | --- |
| CCN(CC)S(=O)(=O)c1cccc(-c2nnc(SCCCC(=O)c3ccc(F)cc3)o2)c1 | 3.87% (inactive) |
| Cc1[nH]n(-c2ccccc2)c(=O)c1N=Nc1ccccc1C(=O)N1CCCCC1 | -7.67% (inactive) |
| CC1(C)Cc2c(c(-c3ccco3)[nH]c(=O)c2C#N)CS1 | 0.181% (inactive) |
| CCc1ccc(-c2cc(C)no2)cc1S(=O)(=O)N1CCN(c2ccc(F)cc2)CC1 | -4.42% (inactive) |
| COc1ccc(NC(=O)CC2C(=O)NCCN2C(=O)c2ccc(N(C)C)cc2)cc1 (configuration not stated) | -1.08% (inactive) |
| Cc1cc(NC(=O)CSc2nc3ccccc3cc2C#N)no1 | -0.11% (inactive) |
| O=C(Nc1ccc(O)cc1)C1CC=CCC1 (configuration not stated) | -10.4% (inactive) |
| CC1CN(Cc2nc3c(c(=O)n(C)c(=O)n3C)n2CCCc2ccccc2)CC(C)O1 (configuration not stated) | -1.88% (inactive) |
| O=C(OCc1cccc2ccccc12)C1CC(=O)N(c2ccccc2)C1 (configuration not stated) | 3.19% (inactive) |
| COc1cccc2c1N1C(=O)c3c(C(=O)O)cccc3C1CC2(C)C (configuration not stated) | 3.68% (inactive) |
| COc1ccc(C2C(C(=O)c3ccco3)=C(O)C(=O)N2CC2CCCO2)cc1OC (configuration not stated) | -0.379% (inactive) |
| CCOC(=O)c1c(NC(=O)COC)sc2c1CCCC2 | 10.5% (inactive) |
| CCN(C(=S)Nc1ccc(C(C)=O)cc1)C1CCCCC1 | -13.8% (inactive) |
| CC1CN(Cc2cc(=O)n3ccsc3n2)CC(C)O1 (configuration not stated) | 0.845% (inactive) |
| CC(C)CN(C(=O)COC(=O)c1ccc([N+](=O)[O-])s1)c1c(N)n(Cc2ccccc2)c(=O)[nH]c1=O | -7.51% (inactive) |
| COCCn1c(N)c(N(Cc2ccccc2)C(=O)c2cc(=O)[nH]c3ccccc23)c(=O)[nH]c1=O | 0.044% (inactive) |
| CCn1c(SCC(=O)N2CCCCC2)nc2c1c(=O)n(C)c(=O)n2C | 6.67% (inactive) |
| CCOC(=O)C1=C(C)N(C)C(=S)NC1c1ccccc1Cl (configuration not stated) | 9.94% (inactive) |
| COc1cc(/C=C2\SC(N)=NC2=O)cc(Cl)c1O | -7.1% (inactive) |
| O=C(CCc1nnc(-c2ccccc2)o1)NCc1cc(F)ccc1F | 3.74% (inactive) |
| CCNC(=O)C1CCCN(C(=O)c2ccccc2OC(F)(F)F)CC1 (configuration not stated) | 2.17% (inactive) |
| O=C(CN1CCOCCOCCN(CC(=O)Nc2ccccc2)CCOCC1)Nc1ccccc1 | 4.89% (inactive) |

| SMILES | activity change, negative = inhibition |
| --- | --- |
| Cc1ccccc1N1CC(C(=O)Nc2ccc(S(=O)(=O)N3CCOCC3)cc2)CC1=O (configuration not stated) | 1.56% (inactive) |
| Cc1ccc(S(=O)(=O)c2ccc(Cl)cc2)cc1S(=O)(=O)N1CCOCC1 | 5.97% (inactive) |
| COc1ccc(NS(=O)(=O)c2cc(NC(=O)COc3ccccc3)ccc2N2CCOCC2)cc1 | 1.67% (inactive) |
| Cc1ccc(/C=N/NC(=O)c2cc3ccccc3cc2O)o1 | -3.67% (inactive) |
| CCN(Cc1ccccc1)Cc1c(C)[nH]c2c(C)c(C)ccc2c1=O | 0.95% (inactive) |
| CCCc1cc(=O)n(-c2nc3ccccc3s2)[nH]1 | 6.4% (inactive) |
| CC1(C)Cc2c(c(-c3ccco3)[nH]c(=O)c2C#N)CO1 | 3.06% (inactive) |
| O=C(CSc1nc(-c2ccccc2)c(-c2ccccc2)o1)N1CCCCC1 | 4.5% (inactive) |
| CCOC(=O)c1ccc(N=c2scc(C)n2CC)cc1 | -13.2% (inactive) |
| CC1(C)CC(N=C2C=CC3=NC45CCCCC4CC4=C(CCCC4)N5C3=C2)CC(C)(C)N1 (configuration not stated) | -4.28% (inactive) |
| COc1ccc(N=c2scc(C)n2CCCN2CCCC2=O)cc1 | 1.93% (inactive) |
| CCOC(=O)Nc1ccc(=O)n(Cc2c(Cl)cccc2Cl)c1 | 4.15% (inactive) |
| CN(C(=S)NC(=O)C1(C)CC1(Cl)Cl)c1ccccc1 (configuration not stated) | 6.66% (inactive) |
| O=C(NNC(=O)c1ccc(Cl)nc1)c1ccc(Br)cc1 | 3.91% (inactive) |
| Oc1ccc(/C=N/N2CCOCC2)c(O)c1O | -4.15% (inactive) |
| Nc1cc(=O)[nH]c(SCC(=O)Nc2ccc(Cl)c(Cl)c2)n1 | -0.598% (inactive) |
| Cc1ccc(NC(=S)N2CCC(NC(=O)c3ccc(F)cc3)CC2)cc1 | 4.5% (inactive) |
| COCC(C)n1c(SCC(=O)NC2CCCCC2C)nc2ccccc2c1=O (configuration not stated) | -6.67% (inactive) |
| Cc1cccc(-n2c(Cn3nc(C)c([N+](=O)[O-])c3C)n[nH]c2=S)c1 | 4.32% (inactive) |
| Cc1csc(SCC(=O)Nc2ccc3c(c2)OCCO3)n1 | -0.732% (inactive) |
| COC(=O)c1ccccc1-c1ccc(C(c2c(C)[nH][nH]c2=O)c2c(C)[nH][nH]c2=O)o1 | -2.23% (inactive) |
| Cc1[nH][nH]c(=O)c1C(c1ccc(-c2ccc(C(=O)O)cc2)o1)c1c(C)[nH][nH]c1=O | -3.01% (inactive) |

| SMILES | activity change, negative = inhibition |
| --- | --- |
| Cc1cccc(C(=O)NCc2nnc(SCC(=O)Nc3nnc(C)s3)n2C)c1 | 3.02% (inactive) |
| O=c1c2cnn(-c3ccccc3)c2nc(-c2ccco2)n1-c1ccccc1 | 3.67% (inactive) |
| Cc1ccc(S(=O)(=O)NC(C(=O)N2CCN(S(=O)(=O)c3cccc(F)c3)CC2)C(C)C)cc1 (configuration not stated) | 0.222% (inactive) |
| COc1ccccc1OCC(=O)Nc1ccc(S(=O)(=O)N2CCCC2)cc1 | 1.45% (inactive) |
| Cc1ccccc1NCC(=O)Nc1cc(S(=O)(=O)N2CCCCC2)ccc1C | -1.45% (inactive) |
| Cc1ccc(S(=O)(=O)N(C)CC(=O)NCCCn2ccnc2)cc1 | -5.32% (inactive) |
| CN(c1ccccc1)c1ncnc2c1ncn2C | -5.28% (inactive) |
| COc1ccc2c(c1)Cc1sc(NC(C)=O)nc1-2 | -4.87% (inactive) |
| Cc1nn(-c2ccccn2)c2c1C(=O)C(Br)CC2 (configuration not stated) | -4.7% (inactive) |
| CC(=O)c1ccc(N(CC(=O)NCCc2ccccc2)C(=O)c2csnn2)cc1 | 0.43% (inactive) |
| O=C(OCc1ccc([N+](=O)[O-])cc1)c1cc(=O)c2ccccc2o1 | 5.19% (inactive) |
| COc1ccccc1N(CC(=O)NCC1CCCO1)C(=O)CNS(=O)(=O)c1ccc(C)cc1 (configuration not stated) | 1.22% (inactive) |
| O=C1c2ccccc2C(=O)N1CCC(c1ccc(F)cc1)c1ccco1 (configuration not stated) | 1.01% (inactive) |
| COc1ccc(Cc2nnc(NC(=O)C3CC(=O)N(c4ccc(OC)cc4)C3)s2)cc1 (configuration not stated) | -0.048% (inactive) |
| O=C(CN(C(=O)c1csnn1)c1ccc(F)c(Cl)c1)NC1CCCCC1 | 0.495% (inactive) |
| Cc1nc(N)sc1-c1nnc(SCC(=O)Nc2ccccc2C(F)(F)F)n1C | -2.66% (inactive) |
| CC(C)(C)NC(=O)COC(=O)c1ccc2c(c1)C(=O)N(Cc1ccco1)C2=O | -1.9% (inactive) |
| CC1=NN(c2ccccc2)C(=O)/C1=C/N(C)C | -4.42% (inactive) |
| Cn1c(=O)[nH]c(=O)c2c1nc(N/N=C/c1ccncc1)n2Cc1ccc(F)cc1 | 1.06% (inactive) |
| Cc1ccc(-c2csc3nc(CN(C)Cc4ccccc4)[nH]c(=O)c23)cc1 | -0.858% (inactive) |
| CCC(CC)c1nnc(NC(=O)CCS(=O)(=O)Cc2ccccc2)s1 | 0.024% (inactive) |
| CCCCn1cnc2c(=S)nc(N)[nH]c21 | -2.03% (inactive) |

| SMILES | activity change, negative = inhibition |
| --- | --- |
| CCn1cc(/C=N\NC(=O)C2(C)CC2(Cl)Cl)c(C)n1 (configuration not stated) | 6.99% (inactive) |
| NNC(=O)c1nc(-c2ccccc2)cc(-c2ccccc2)n1 | -1.02% (inactive) |
| CC12CCC(C)(c3nc4ccccc4nc31)C2(C)C | -0.479% (inactive) |
| Cc1cc(C)n(CCC(=O)N2CCN(S(=O)(=O)c3ccccc3)CC2)n1 | 5.12% (inactive) |
| Cc1cccc2c(N=NC(=O)c3ccc(NS(=O)(=O)c4cccs4)cc3)c(O)[nH]c12 | -5.5% (inactive) |
| Cc1cc(S(=O)(=O)NCc2cccnc2)ccc1F | -2.37% (inactive) |
| O=C(COc1ncnc2c(Cl)cc(Cl)cc12)N1CCCCC1 | -0.554% (inactive) |
| Cn1ncc2c(Nc3cccc4ccccc34)ncnc21 | 2.95% (inactive) |
| O=C(NCCN1CCOCC1)NC1(C(F)(F)F)Oc2ccccc2O1 | -0.91% (inactive) |
| CCCCc1ccc(NC(=O)CSc2nc(=O)n(CCN(CC)CC)c3c2CCCC3)cc1 | -5.12% (inactive) |
| Cc1cc(SCC(=O)Nc2cccnc2Cl)nc2ccccc12 | 0.285% (inactive) |
| COc1ccc(C(=O)Nn2c(SCC(=O)c3ccc(Cl)cc3)nc3ccccc3c2=O)cc1 | -2.62% (inactive) |
| Cc1ccc(-c2cc(C(=O)N/N=C/c3ccccc3)n[nH]2)o1 | -1.55% (inactive) |
| Cc1cc(=O)[nH]c(N/N=C/c2c(C)nn(-c3ccccc3Cl)c2Cl)n1 | -1.01% (inactive) |
| Cc1ccc(O)c(NC(=O)c2cc3nc4c(c(C(F)(F)F)n3n2)CCc2ccccc2-4)c1 | -1.53% (inactive) |
| O=C(Nc1cc(F)ccc1F)N1CCN(c2ccnc3cc(Cl)ccc23)CC1 | -0.162% (inactive) |
| COc1ccc(C(=O)C(OC(=O)c2ccc(C)c(NC(C)=O)c2)c2ccccc2)cc1 (configuration not stated) | -3.15% (inactive) |
| COCCN(C(=O)CNC(=O)c1ccco1)C(C(=O)NC1CCCC1)c1ccc(OC)cc1 (configuration not stated) | 0.585% (inactive) |
| CC1(C)NC(=O)N(CCCOc2ccccc2Br)C1=O | -1.93% (inactive) |
| CCOc1cc(NC2CS(=O)(=O)CC2O)c(OCC)cc1NC(=O)c1ccccc1 (configuration not stated) | -10.2% (inactive) |
| Cc1ccc(N2C(=O)N(CC(=O)Nc3cccc([N+](=O)[O-])c3C)C(=O)C2C)cc1 (configuration not stated) | -2.74% (inactive) |
| Cc1ccc(NC(=O)CCC(=O)OCC(F)(F)C(F)F)cc1 | -4.16% (inactive) |

| SMILES | activity change, negative = inhibition |
| --- | --- |
| O=C(CC(=O)Nc1ccc(Cl)cc1)N/N=C\c1cccc(F)c1 | 7.1% (inactive) |
| O=C(NNC(=O)c1ccc(NC(=O)C2CC2)cc1)c1ccc(F)cc1 | -4.45% (inactive) |
| CC1CCN(CCC(=O)Nc2ccccc2)CC1 | -1.04% (inactive) |
| CNS(=O)(=O)c1cc(NC(=O)CCCNC(=O)c2ccc(Cl)cc2)ccc1C | -3.69% (inactive) |
| Cc1ccc(NC(=O)CCn2c(=O)oc3ccccc32)cc1 | 1.97% (inactive) |
| CC1CCCCC12NC(=O)N(CC(=O)NC(=O)NCc1ccco1)C2=O (configuration not stated) | 5.2% (inactive) |
| COc1cccc(CNC(=S)Nc2ccc(Cl)cc2C)c1 | 2.1% (inactive) |
| O=[N+]([O-])c1ccccc1-c1ccc(C(=S)N2CCCC2)o1 | -6.85% (inactive) |
| Cn1cc(-c2ccccc2C(N)=O)c(=O)c2ccccc21 | -1.88% (inactive) |
| CC1CCCC(NC(=O)COC(=O)c2c[nH]c(=O)[nH]c2=O)C1C (configuration not stated) | -1.68% (inactive) |
| O=C(OCc1cnc(Cl)s1)c1cccs1 | -1.1% (inactive) |
| Cc1ccc(N2CS(=O)(=O)/C(=C/N(C)C)C2=O)cc1 | 5.06% (inactive) |
| Cn1c(CSCc2ccccc2)nnc1SCC(=O)Nc1nccs1 | 0.187% (inactive) |
| O=C(CC1C(=O)N(c2ccccc2)C(=S)N1c1ccccc1)c1ccc(Br)cc1 (configuration not stated) | -0.56% (inactive) |
| CCn1c(O)c(/C=N/n2cnnc2)sc1=S | 0.542% (inactive) |
| CCOc1ccc(-c2nnc(SCc3nc4ccccc4[nH]3)n2N)cc1 | -2.78% (inactive) |
| CCOC(=O)C(Oc1ccc2c(-c3ccc(OC)cc3)cc(=O)oc2c1C)c1ccccc1 (configuration not stated) | -0.617% (inactive) |
| CCOC(=O)c1c(C#N)c(SCC(=O)Nc2ccc(OC)cc2)nc2c1CN(CC)CC2 | -3.26% (inactive) |
| COc1ccc(OCCSc2nnc(CCNC(=O)c3ccc(Cl)c(Cl)c3)n2C)cc1 | 1.83% (inactive) |
